Each structure is given as a SMILES string. Inconclusive results are not listed. More than one record can exist for a structure, and the calls need not agree. Activity calls are given as the source filed them. Rule for the calls: active = hit-call score of the fitted dose curve at least 0.9, where 1 is the maximum; inconclusive = response in the unintended direction; inactive = score below 0.9.

Cellular tumor antigen p53 (Homo sapiens), sequence (P04637 whole entry, looked up, the tested form may be a part): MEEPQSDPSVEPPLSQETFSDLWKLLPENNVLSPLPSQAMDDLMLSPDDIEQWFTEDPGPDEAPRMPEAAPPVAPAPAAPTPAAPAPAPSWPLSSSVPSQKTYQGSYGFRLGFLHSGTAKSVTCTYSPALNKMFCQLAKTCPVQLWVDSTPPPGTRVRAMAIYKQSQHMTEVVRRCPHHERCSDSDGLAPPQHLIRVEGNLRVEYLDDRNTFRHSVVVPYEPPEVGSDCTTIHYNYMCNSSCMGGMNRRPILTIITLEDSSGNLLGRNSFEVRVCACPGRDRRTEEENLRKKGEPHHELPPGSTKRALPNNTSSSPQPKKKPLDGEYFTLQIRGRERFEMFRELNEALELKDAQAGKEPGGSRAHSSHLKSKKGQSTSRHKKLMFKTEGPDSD

This experiment concerns the target Cellular tumor antigen p53 (Homo sapiens) (UniProt P04637). The experiment in a line: TOX21_p53_BLA_p5_ratio: Tox21 HCT-116 p53 Agonism Beta-lactamase Assay, Ratio, Phase 5 (AID 2283599). From the text: TOX21_p53_BLA_p5 is a cell-based, single-readout assay that uses HCT116, a human intestinal cell line, […] in a 1536-well plate.TOX21_p53_BLA_p5_ratio is an assay readout measuring reporter gene via receptor activity and designed using inducible reporter (beta lactamase induction) detected with GAL4 b-lactamase reporter gene. The signal is derived from the ratio of cleaved (ch2) to uncleaved (ch1) reporter gene substrate used as the measure of target activity.Data from the assay component TOX21_p53_BLA_p5_ratio was analyzed into 1 assay endpoint. This assay endpoint, TOX21_p53_BLA_p5_ratio, was analyzed in the positive analysis fitting direction relative to DMSO as the negative control and baseline of activity. Using a type of inducible reporter, gain-of-signal activity can be used to understand changes in the reporter gene as they relate to the gene TP53. Furthermore, this assay endpoint can be referred to as a primary readout, because this assay has produced multiple assay endpoints and this ratio serves a reporter gene function to understand target activity. To generalize the intended target to other relatable targets, this assay endpoint is annotated to the DNA binding intended target family, where the subfamily is tumor suppressor.
Thawing Method: Place 14 mL of pre-warmed thaw medium into a 15 mL of conical tub. Remove the vial of cells to be thawed from liquid nitrogen and thaw rapidly by placing at 37C in a water bath with gentle agitation for 1-2 minutes. Decontaminate the vial by wiping with 70% ethanol before opening in a biological safety cabinet. Transfer the vial contents drop-wise into 14 mL of thaw medium in a sterile 15-mL conical tub. Centrifuge cells at 900 rpm for 4 minutes and resuspend in thaw medium. Transfer contents to the T75 tissue culture flask containing Thaw Medium and place flask in a humidified 37C/5% CO2 incubator. Switch to growth medium at first passage.Propagation Method: Aspirate medium, rinse once in DPBS, add 0.25% Trypsin/EDTA and swirl to coat the cell evenly. Add an equal volume of Growth Medium to inactivate Trypsin after 2-3 minutes incubation at 37C. Centrifuge cells at 900 rpm for 4 minutes and resuspend in growth medium. Cell should be passage or fed at least twice a week.Assay Protocol: Harvest cells from culture in growth medium and resuspend in assay medium. 2.2 Dispense 4000 cells/5 uL/well into 1536-well black/clear bottom plates using a Multidrop dispenser. After the cells were incubated at 37C for 5 hours, 23 nL of compounds dissolved in DMSO were transferred to the assay plate by a PinTool resulting in a 217-fold dilution. Incubate the plates for 16 hours at 37C, 5% CO2. Add 1 uL of 6X LiveBLAzer FRET B/G (CCF4-AM) Substrate Mixture to each well using a BioRAPTR dispenser and incubate the plates at room temperature for 2 hours. Measure fluorescence intensity at 460 and 530 nm emission and 405 nm excitation by an Envision detector. Data is expressed as the ratio of 460nm/530nm emissions. Add 4 uL of Cell-titer Glo to each well using BioRAPTR and incubate the plates at room temperature for 2 hours. Measure fluorescence intensity by a VewLux plate reader.
`CCCCC(CC)CN1CN(CC(CC)CCCC)CC(C)(N)C1` (stereo not given): the result was inactive.

Take `NC(=O)CCCCC1CCSS1` (stereo not given): the outcome was inactive.

Turning to `CC(=O)SC[C@@H](Cc1ccccc1)C(=O)NCC(=O)OCc1ccccc1`, the result was inactive.

`NS(=O)(=O)Cc1noc2ccccc12`: the result was inactive.

In the case of `c1ccc(COCc2ccccc2)cc1`, the outcome was inactive.

As for `Cc1ccc([N+](=O)[O-])c(N)c1`, the result was inactive.

`Clc1ccccc1-c1nc(-c2ccncc2)no1`: the outcome was inactive.

Regarding `Nc1nnc(-c2ccc([N+](=O)[O-])o2)o1`, the result was inactive.

As for `CCSC(=O)N(CC)CC`, the result was inactive.

`O=C(O)C(=O)Nc1cccc(-c2nn[nH]n2)c1`: the outcome was inactive.

For orientation: AC50 means the midpoint of the concentration-response curve, whichever way the signal moves. Regarding `CCCCCC[C@@H](O)C/C=C\CCCCCCCC(=O)O`, the outcome was inactive and the AC50 was 37.4 µM (active).

`OCCN1CCN(CCCN2c3ccccc3Sc3ccc(C(F)(F)F)cc32)CC1`: the result was inactive.

`N[C@@H](CSSC[C@H](N)C(=O)O)C(=O)O`: the result was inactive.

For `NC(N)=NCc1cccc(I)c1`, the result was inactive.

As to `CCC(O)C(C)(C)C` (stereo not given), the outcome was inactive.

For the compound `CCCCN(CCCC)CCCOC(=O)c1ccc(N)cc1`, the outcome was inactive.

As for `O=Cc1cccc([N+](=O)[O-])c1`, the outcome was inactive.

`COC(=O)C1=C(C)NC(C)=C(C(=O)OCCCN2CCC(c3ccccc3)(c3ccccc3)CC2)C1c1cccc([N+](=O)[O-])c1` (stereo not given): the AC50 is 43.6 µM (active).

On to `NC(=O)CC[C@@H]1NC(=O)[C@H](Cc2ccccc2)NC(=O)[C@H](Cc2ccc(O)cc2)NC(=O)CCSSC[C@@H](C(=O)N2CCC[C@H]2C(=O)N[C@@H](CCCN=C(N)N)C(=O)NCC(N)=O)NC(=O)[C@H](CC(N)=O)NC1=O`, for which the result was inactive.

Regarding `COC(=O)c1ccccc1C(=O)c1ccc(OCCN2CCCCC2)cc1`, the result was inactive.

With `NC[C@H]1O[C@H](O[C@H]2[C@H](O)[C@@H](O[C@H]3O[C@H](CO)[C@@H](O)[C@H](N)[C@H]3O)[C@H](N)C[C@@H]2N)[C@H](N)C[C@@H]1O`, the result was inactive.

In the case of `N#CCC(=O)NN`, the outcome was inactive.

On to `Cc1ccc(=O)n(-c2ccccc2)c1`, for which the outcome was inactive.

With `CCC(C(=O)OCCOCCN(CC)CC)c1ccccc1` (stereo not given), the result was inactive.

Consider `NCCCNCCSP(=O)(O)O`, for which the outcome was inactive.

On to `CCOC(=O)OC(C)OC1=C(C(=O)Nc2ccccn2)N(C)S(=O)(=O)c2ccccc21` (stereo not given), for which the result was inactive.

On to `COc1cc(O)cc(O)c1`, for which the result was inactive.

For the compound `C[C@@H](O[C@H]1OCCN(Cc2n[nH]c(=O)[nH]2)[C@H]1c1ccc(F)cc1)c1cc(C(F)(F)F)cc(C(F)(F)F)c1`, the AC50 is 34.2 µM (active).

For the compound `C[C@@H]1C[C@H]2O[C@@]3(O[C@@H]2C(C)(C)O)[C@H](O)[C@@]2(C)[C@@H]4CC[C@H]5C(C)(C)[C@@H](O[C@@H]6OC[C@@H](O)[C@H](O)[C@H]6O)CC[C@@]56C[C@@]46CC[C@]2(C)[C@@H]13`, the result was inactive.

With `COc1cccc(N(C)C(=S)Oc2ccc3c(c2)CCCC3)n1`, the outcome was inactive.

Turning to `CCCCCCCCCCCC(=O)N(CCO)CCO`, the outcome was inactive.

With `CC(CNC1CCCCC1)OC(=O)c1ccccc1` (stereo not given), the result was inactive.

`CC1=CC(=O)CC(C)(C)C1(O)/C=C/C(C)=C\C(=O)O` (stereo not given): the outcome was inactive.

`CC(C)Oc1ccc2c(=O)c(-c3ccccc3)coc2c1`: the outcome was inactive.

As for `N#CCc1ccccc1[N+](=O)[O-]`, the result was inactive.

With `O=C(c1ccccc1)c1ccc2n1CCC2C(=O)O` (stereo not given), the result was inactive.

For the compound `CC(=O)[C@H]1CC[C@H]2[C@@H]3C=CC4=CC(=O)CC[C@@]4(C)[C@@H]3CC[C@]12C`, the outcome was inactive.

`O=C=Nc1cccc(C(F)(F)F)c1`: the outcome was inactive.

On to `CC(O)CN(CCCN(C)C)CCCN(C)C` (stereo not given), for which the result was inactive.

These data come from PubChem BioAssay (EPA / NIEHS).
